# In ChEMBL document CHEMBL3433997, “St. Jude Leishmania screening dataset” (2016):
# “And” between values parts separate entries of the source, which are not always exact repeats. Equal values may be shown once.
# Molecular target: Glucose transporter (Leishmania mexicana) (UniProt O61059)
# Experiment: ST_JUDE_LEISH: Cytotoxicity at 2uM final concentration against transgenic Leishmania Mexicana promastigotes LmGT2 that are glucose transport deficient and complemented with the L. Mexicana glucose transporter 2. Activity is measured by DNA content using SYBR green in vitro
# Format: functional
row,SMILES,inhibition
1,COc1ccc(O)c(CN2CCN(c3cc(C)ccc3C)CC2)c1,2.89%
2,CCc1ccc(CN2CCC(CN(C(=O)c3ccccc3)c3ccc(Cl)cc3)CC2)cc1,5.04%
3,Cc1c(C(=O)N[C@@H](C)c2ccccc2)c2cc(O)c(Br)cc2n1C1CCCCC1,3.33%
4,CC(Cc1ccc(S(=O)(=O)N(C(C)C)C(C)C)cc1)NCC(O)c1cccc(C(F)(F)F)c1 (centres undefined),1.68%
5,COc1ccc(-c2ccccc2)cc1NC(=S)NC1CCC(CN2CCC(c3c[nH]c4ccccc34)CC2)CC1 (centres undefined),0.72% and 3.03%
6,CCCCCCC(C)(C)c1cc(O)c2c(c1)OC(C)(C)c1ccncc1-2,3.15%
7,CC[C@H]1CN2CC[C@H]1C[C@H]2[C@H](O)c1cc(-c2ccc(Cl)c(Cl)c2)nc2ccc(OC)cc12,9.4%
8,CC(C)CNCc1cccc(-c2cccc(CN(C(=O)Nc3ccccc3)C3CCN(Cc4ccccc4)CC3)c2)c1,5.06%
9,C=C[C@H]1CN2CC[C@@H]1C[C@H]2[C@H](O)c1cc(-c2ccc(F)cc2)nc2ccc(OC)cc12,3.68%
10,CN1CCC(N(C)c2nccc(N3CCN(Cc4cncn4Cc4ccccc4)CC3)n2)CC1,10.8%
11,O=C(c1cc(C(=O)NCc2ccc(Cl)cc2)c(=O)n(Cc2ccc(Cl)cc2)c1)c1cc(Cl)ccc1O,3.58%
12,O=C(/C=C/c1ccc(Cl)c(Cl)c1)NC1CCC(CN2CCC(c3c[nH]c4cc(C(F)(F)F)ccc34)CC2)CC1 (centres undefined),12.7% and 2.07%
13,O=C(/C=C/c1cccs1)NC1CCC(CN2CCC(c3c[nH]c4ccccc34)CC2)CC1 (centres undefined),2.51%
14,NCC(=O)c1cc2c(cc1N)OCCO2,3.9%
15,COC(=O)c1ccc(CC(C)NCC(O)c2ccc3ccc4ccccc4c3c2)cc1 (centres undefined),3.14%
16,CN1CC=C(c2csc3ccc(NC(=O)Nc4ccc(-c5ccncc5)c(Cl)c4)cc23)CC1,0.2%
17,OC1(CNCc2ccccc2)CCN(CCc2c[nH]c3ccc(F)cc23)CC1,5.83%
18,Cc1cc2cc(CNCCc3ccccc3Br)ccc2nc1N,5.36%
19,Cc1[nH]c2ccccc2c1C1=CCN(CC2CC2C(=O)c2ccccc2)CC1 (centres undefined),8.4%
20,Oc1ccc(CN2CCN(CCOC(c3ccccc3)c3ccc(Cl)cc3)CC2)cc1Cl (centres undefined),-3.12%

row,SMILES,inhibition
1,CC(=O)N(Cc1ccccc1-c1ccc(CNCCc2ccccc2)cc1)C1CCN(Cc2ccccc2)CC1,1.25%
2,O=C(/C=C/c1ccc(F)c(C(F)(F)F)c1)N1CCC(CN2CCC(c3c[nH]c4ccccc34)CC2)CC1,0.74%
3,Cc1[nH]c2ccccc2c1C1=CCN(CCCCC2(C)C(=O)Nc3ccccc32)CC1 (centres undefined),-0.37%
4,O=C(/C=C/c1ccc(Cl)c(Cl)c1)N1CCC(CN2CCC(c3cn(CC(=O)N4CCCCC4)c4ccccc34)CC2)CC1,-2.07%
5,O=C(C=Cc1cccc(Cl)c1Cl)NC1CCC(CN2CCC(c3c[nH]c4ccccc34)CC2)CC1 (centres undefined),11.8% and -0.36%
6,O=C(/C=C/c1ccccc1O)NC1CCC(CN2CCC(c3c[nH]c4ccccc34)CC2)CC1 (centres undefined),-1.86% and -3.26%
7,Cc1ccc2[nH]cc(C3CCN(CC4CCC(NC(=O)/C=C/c5ccc(Cl)c(Cl)c5)CC4)CC3)c2c1 (centres undefined),-1.76% and 10.5%
8,Cc1cc(-c2ncc[nH]2)ccc1-c1ccc(C(=O)N2CCc3cc4c(cc32)C2(CCN(C)CC2)CO4)cc1,-0.2%
9,CN1CC=C(c2c[nH]c3ccc(OCc4ccccc4)cc23)CC1,14.7%
10,CC[C@H]1CN2CC[C@H]1C[C@H]2[C@H](O)c1cc(N2CCC3CCCCC3C2)nc2ccc(OC)cc12 (some centres undefined),3.38%
11,NCc1cccc(-c2cccc(CN(C(=O)Nc3ccccc3)C3CCN(Cc4ccccc4)CC3)c2)c1,6.25%
12,CC1(C)N=C(N)N=C(N)N1c1ccc([N+](=O)[O-])cc1,7.22%
13,COc1cc(C=CC(=O)N2CCC(CN3CCC(c4c[nH]c5ccccc45)CC3)CC2)cc(OC)c1,-2.69%
14,Cc1ccc(CC(C)NCC(O)c2cccc(Br)c2)cc1 (centres undefined),1.21%
15,N#Cc1c(F)cc(N2CCC(NCC[C@H](N)Cc3ccc(F)c(F)c3)CC2)cc1F,2.33%
16,O=C(NC1CCN(CC2(c3ccc(Cl)cc3)CCC2)CC1)c1cscn1,0.83%
17,Cc1[nH]c2ccc(O)cc2c1C1CCN(CC2CCC(NC(=O)/C=C/c3c(Cl)cccc3Cl)CC2)CC1 (centres undefined),3.62%
18,O=C(C=Cc1ccccc1Br)NC1CCC(CN2CCC(c3c[nH]c4ccccc34)CC2)CC1 (centres undefined),0.32% and 2.12%
19,Cc1cc(N(C)C2CCN(C)CC2)nc(Nc2ccc(Cl)cc2)n1,-0.95%
